Test results taken from the supplement of paper PMC8975748.
Where a name gives a salt, the structure may show the parent alone.

These compounds were tested on Saccharomyces cerevisiae BY4741 SeMeCo community (assay: z-score of subpopulation abundance vs DMSO median, subpopulation auxotrophic for HUM; higher = larger share of this subpopulation than in DMSO controls). Conditions: 10 µM; 24 h; SM minimal medium; subpopulation (auxotrophy): HUM.
Method: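 Fluorescent four-plasmid SeMeCo (self-establishing metabolically cooperating S. cerevisiae BY4741 community; plasmids pH-mRuby2, pL-mWasabi, pU-eCFP, pM-TagRFP657) was grown 24 h in minimal SM medium with each Selleck FDA-approved drug at 10 µM in 384-well plates. Cells were fixed and imaged by high-content confocal microscopy. For each auxotrophic subpopulation (and the prototroph), a z-score gives the deviation from the DMSO vehicle-control population median.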

Row | SMILES | z-score of subpopulation abundance
1 | Cc1cc(NS(=O)(=O)c2ccc(N)cc2)nc(C)n1 [sulfaisodimidine] | -0.19
2 | CC[C@H]1OC(=O)[C@H](C)[C@@H](O[C@H]2C[C@@](C)(OC)[C@@H](O)[C@H](C)O2)[C@H](C)[C@@H](O[C@@H]2O[C@H](C)C[C@H](N(C)C)[C@H]2O)[C@](C)(O)C[C@@H](C)C(=O)[C@H](C)[C@@H](O)[C@]1(C)O [Erythromycin] | -0.16
3 | CC(C(O)c1ccc(O)cc1)N1CCC(Cc2ccccc2)CC1 (stereo not given) [Ifenprodil Tartrate] | -1.27
4 | O=C(Nc1cccc(C2=NCCN2)c1)Nc1cccc(C2=NCCN2)c1 [Imidocarb dipropionate] | -0.49
5 | CC1(C)S[C@@H]2[C@H](NC(=O)[C@H](N)c3ccccc3)C(=O)N2[C@H]1C(=O)O [Ampicillin sodium] | -0.12
6 | CN(C)C[C@@H]1CCn2cc(c3ccccc32)C2=C(C(=O)NC2=O)c2cn(c3ccccc23)CCO1 | -0.43
7 | CCC[C@@H]1C[C@@H](C(=O)N[C@@H]([C@H]2O[C@H](SC)[C@H](O)[C@@H](O)[C@H]2O)[C@@H](C)O)N(C)C1 [Lincomycin HCl] | 0.3
8 | NC1CCN(c2nc3c(cc2F)c(=O)c(C(=O)O)cn3-c2ccc(F)cc2F)C1 (stereo not given) [Tosufloxacin p-Toluenesulfonate Hydrate] | -0.83
9 | Clc1ccccc1C(c1ccccc1)(c1ccccc1)n1ccnc1 [Clotrimazole] | 7.76
10 | CS(=O)(=O)c1ccc(C2=C(c3ccccc3)C(=O)OC2)cc1 [Rofecoxib] | 0.77
11 | CN(C)CCCN1c2ccccc2Sc2ccc(Cl)cc21 [Chlorpromazine HCl] | 0.9
12 | O=C(O)c1ccccc1O [Salicylic acid] | -1.03
13 | Cc1c(Nc2ncccc2C(=O)O)cccc1C(F)(F)F [Flunixin Meglumin] | 0.12
14 | CN[C@@H]1[C@H](O)[C@H](NC)[C@H]2O[C@@]3(O)C(=O)C[C@@H](C)O[C@H]3O[C@@H]2[C@H]1O [Spectinomycin 2HCl] | -0.21
15 | Cc1[nH]cnc1CN1CCc2c(c3ccccc3n2C)C1=O [Alosetron Hydrochloride] | 0.46
16 | CCn1cc(C(=O)O)c(=O)c2cc(F)c(N3CCN(C)CC3)cc21 [Pefloxacin Mesylate] | -0.57
17 | C/C=C\c1ccc(O)c(OC)c1 [Isoeugenol] | 0.5
18 | Cc1onc(-c2c(Cl)cccc2Cl)c1C(=O)N[C@@H]1C(=O)N2[C@@H]1SC(C)(C)[C@@H]2C(=O)O [Dicloxacillin Sodium] | -0.11
19 | CO/N=C(/C(=O)N[C@@H]1C(=O)N2C(C(=O)OCOC(=O)C(C)(C)C)=C(C)CS[C@H]12)c1csc(N)n1 [Cefetamet pivoxil hydrochloride] | 0.8
20 | COc1cc2c(cc1OC)-c1cc3ccc(OC)c(OC)c3c[n+]1CC2 [Palmatine] | 0.8

Row | SMILES | z-score of subpopulation abundance
21 | OCc1ccc(Cl)cc1Cl [2,4-dichlorobenzyl alcohol] | -0.47
22 | N/C(=N\N=C\c1ccc(Cl)cc1)N/N=C/c1ccc(Cl)cc1 [Robenidine Hydrochoride] | 11.9
23 | CN1CCC[C@@H]1Cc1c[nH]c2ccc(CCS(=O)(=O)c3ccccc3)cc12 [Eletriptan HBr] | -0.47
24 | CCCNC(C)C(=O)Nc1ccccc1C (stereo not given) [Prilocaine hydrochloride] | -0.27
25 | CC(C(=O)O)c1ccc2c(c1)CC(=O)c1ccccc1S2 (stereo not given) [Zaltoprofen] | -0.7
26 | CCOC(=O)C1=C(C)NC(C)=C(C(=O)OC)C1c1cccc([N+](=O)[O-])c1 (stereo not given) [Nitrendipine] | 0.52
27 | CC[C@@]1(O)C(=O)OCc2c1cc1n(c2=O)Cc2cc3c(CN(C)C)c(O)ccc3nc2-1 [Topotecan HCl] | -0.98
28 | O=C(NCCN1CCOCC1)c1ccc(Cl)cc1 | -1.26
29 | O=C(NCCO[N+](=O)[O-])c1cccnc1 [Nicorandil] | -0.48
30 | O=C(O)CCc1nc(-c2ccccc2)c(-c2ccccc2)o1 [Oxaprozin] | -1.67
31 | CC[N+](C)(C)c1cccc(O)c1 [Edrophonium chloride] | 0.76
32 | CC(C)N1CCN(c2ccc(OCC3COC(Cn4cncn4)(c4ccc(Cl)cc4Cl)O3)cc2)CC1 (stereo not given) [Terconazole] | -0.65
33 | C#C[C@]1(O)CC[C@H]2[C@@H]3CCC4=CCCC[C@@H]4[C@H]3CC[C@@]21C [Lynestrenol] | 0.15
34 | CCCc1nc(C)c2c(=O)nc(-c3cc(S(=O)(=O)N4CCN(CC)CC4)ccc3OCC)[nH]n12 [Vardenafil HCl Trihydrate] | 0.81
35 | CCN(Cc1ccncc1)C(=O)C(CO)c1ccccc1 (stereo not given) [Tropicamide] | 0.16
36 | CN(C)CCc1c[nH]c2ccc(C[C@H]3COC(=O)N3)cc12 [Zolmitriptan] | -0.45
37 | CCC[C@@H]1C[C@@H](C(=O)N[C@@H]([C@H]2O[C@H](SC)[C@H](OP(=O)(O)O)[C@@H](O)[C@H]2O)[C@H](C)Cl)N(C)C1 [Clindamycin Phosphate] | 0.81
38 | CO[C@H]1C[C@@H]2CC[C@@H](C)[C@@](O)(O2)C(=O)C(=O)N2CCCC[C@H]2C(=O)O[C@H]([C@H](C)C[C@@H]2CC[C@@H](OC(=O)C(C)(CO)CO)[C@H](OC)C2)CC(=O)[C@H](C)/C=C(\C)[C@@H](O)[C@@H](OC)C(=O)[C@H](C)C[C@H](C)/C=C/C=C/C=C/1C | 28.7
39 | N=C(N)NC(=O)c1nc(Cl)c(N)nc1N [Amiloride HCl dihydrate] | -1.45
40 | C[C@H]1COc2c(C3(N)CC3)c(F)cc3c(=O)c(C(=O)O)cn1c23 [Pazufloxacin mesylate] | -0.08
